The values below come from PubChem BioAssay (Tox21).

Records with an inconclusive call do not appear. Active and inactive are the calls of the source. Calls come from the whole dose curve.

This test can be described thus: qHTS assay for small molecule disruptors of the mitochondrial membrane potential - cell viability (AID 720634).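 Note: human HepG2 liver cancer cells; nearly all actives have a fitted effect of over 20% in size.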 As to conditions: HepG2 viability, ATP luminescence (CellTiter-Glo), 1 h; series mostly up to 83.2 µM. An excerpt:
U.S. Tox21 Program National Center for Advancing Translational Sciences [NCATS] NIH Chemical Genomics Center [NCGC] U.S. Environmental Protection Agency [EPA] National Institutes of Environmental Health Sciences [NIEHS] National Toxicology Program [NTP] U.S. Food and Drug Administration [FDA] Tox21 Assay Overview: Mitochondrial membrane potential (MMP), one of the parameters for mitochondrial function, is generated by mitochondrial electron transport chain that creates an electrochemical gradient by a series of redox reactions. This gradient drives the synthesis of ATP, a crucial molecule for various cellular processes. Measuring MMP in living cells is commonly used to assess the effect of chemicals on mitochondrial function; decreases in MMP can be detected using lipophilic cationic fluorescent dyes. […] The dye accumulates in the mitochondria of healthy cells as aggregates, with red fluorescence. The mitochondrial potential decreases and the dye could not accumulate in the mitochondria and remains in the cytoplasm in monomers, with green fluorescence. In addition to the mitochondrial potential assay, these cells were also used to test the cytotoxicity by determining the cell viability in the culture based on the quantitation of ATP present. The cytotoxicity was measured in the same assay well of MMP assay.
Tox21 Assay Protocol Summary: 2,000 HepG2 cells in 5 uL/well were dispensed into black, clear-bottom 1536-well plates using a Multidrop Combi (Thermo Scientific) dispenser. The assay plates were incubated for an overnight at 37 C to allow cells to attach to the wells, followed by the transfer of 23 nL compound or DMSO vehicle by a pin tool (Kalypsys). The plates were incubated for 1 hr at 37 C and 5% CO2, followed by the addition of 5 uL of 2X m-MPI dye into each well using Flying Reagent Dispenser (Aurora Discovery) and then CellTiter-Glo reagent was added at 4 uL/well and incubated 30 min at room temperature. Then luminescence intensity was quantified on a ViewLux CCD-based plate reader.
On the technique in general: Quantitative high-throughput screening tests each substance at several concentrations.
With `CCCCCCCCC(=O)OCC`, the result was inactive.
In the case of `CCN(CCO)c1cccc(C)c1` it was “inactive”; in that of `COc1ccc(/C=N/NC(=O)c2ccncc2)cc1OC`, “inactive”; in that of `COc1cc([N+](=O)[O-])ccc1N`, “inactive”.
As for `COC(OC)C(C)c1ccccc1` (stereo not given), the call was inactive.
`CCCCCCCCCOCC1CO1` (stereo not given): the outcome was inactive.
In the case of `CCCCCCCCCCCCOC(C)=O` it was “inactive”; in that of `CC(=O)OCC(=O)[C@@]1(O)[C@H](OC(C)=O)C[C@H]2[C@@H]3CCC4=CC(=O)C=C[C@]4(C)[C@@]3(F)[C@@H](O)C[C@@]21C`, “inactive”; in that of `O=C(O)c1ccccc1C(=O)Nc1ccc(S(=O)(=O)Nc2nccs2)cc1`, “inactive”.
With `O=C(O)/C=C/c1ccccc1`, the compound was classed as inactive.
In the case of `CC(C)SCc1ccco1` it was “inactive”.
In the case of `CCCCOC(=O)C(C)OC(=O)CCC` (stereo not given) it was “inactive”; in that of `C=CCOc1c(Br)cc(Br)cc1Br`, “inactive”; in that of `CCNC(=O)/C=C/c1cccc(Br)c1`, “inactive”.
In the case of `CCC(=O)OCCC(C)CCC=C(C)C` (stereo not given) it was “inactive”; in that of `CO[Si](CCCCl)(OC)OC`, “inactive”.
As to `O=C(c1ccc2c(c1)C(=O)OC2=O)c1ccc2c(c1)C(=O)OC2=O`, the outcome was inactive.
With `N#CCCOCCOCCC#N` the entry was “inactive”; with `F[Si-2](F)(F)(F)(F)F`, “inactive”; with `COc1cccc2sc(N)nc12`, “inactive”.
For the compound `CNC(=O)NC`, the outcome was inactive.
Regarding `Cn1c(=O)c2c(ncn2CC2OCCO2)n(C)c1=O`, the result was inactive.
With `CCCCOC(=O)C(=O)OCCCC` the entry was “inactive”; with `CCN1CN(CC)CN(CC)C1`, “inactive”.
With `O=P(O)(O)OCC(O)CO` (stereo not given) the entry was “inactive”; with `C[C@@H]1C[C@H]2[C@@H]3C[C@H](F)C4=CC(=O)C=C[C@]4(C)[C@@]3(F)[C@@H](O)C[C@]2(C)[C@@]1(O)C(=O)CO`, “inactive”; with `COC(/C=C(\C)CCC=C(C)C)OC`, “inactive”.
With `Cc1nc([N+](=O)[O-])cn1-c1ccc([N+](=O)[O-])cc1` the entry was “inactive”.
As for `CCCCC(C)C(=O)O` (stereo not given), the result was inactive.
With `O=C(COCCOCCOCC(=O)Nc1c(I)cc(I)c(C(=O)O)c1I)Nc1c(I)cc(I)c(C(=O)O)c1I`, the outcome was inactive.
Take `NS(=O)(=O)c1ccc(Cl)c(S(N)(=O)=O)c1`: the call was inactive.
In the case of `COc1cc2c3cc1Oc1cc(ccc1O)C[C@@H]1c4c(cc(OC)c(O)c4Oc4ccc(cc4)C[C@@H]3N(C)CC2)CC[N+]1(C)C` it was “inactive”.
With `NS(=O)(=O)c1cc2c(cc1Cl)NC(CC1CCCC1)NS2(=O)=O` (stereo not given) the entry was “inactive”.
In the case of `Nc1ccnc(=O)[nH]1` it was “inactive”; in that of `CCCC(C)CC` (stereo not given), “inactive”.
In the case of `O=C(O)C(=O)Nc1cccc(-c2nn[nH]n2)c1`, the outcome was inactive.
In the case of `CC(=O)c1ccc(OCC(=O)N2CCCCC2)cc1` it was “inactive”.
In the case of `O=[Si]=O` it was “inactive”.
In the case of `CCCCCCCC[Si](OCC)(OCC)OCC` it was “inactive”.
Regarding `CCCCCCCCCCCCCCCCI`, the outcome was inactive.
